Our source for the Inhibition values is ChEMBL document CHEMBL1157539, “Thousands of chemical starting points for antimalarial lead identification” (Nature, 2010).

The assay relates to Plasmodium falciparum. The experiment in a line: GSK_TCMDC: Inhibition of Plasmodium falciparum 3D7 in whole red blood cells, using parasite LDH activity as an index of growth. Test compounds present at 2uM. It counts as functional.
As usually defined, the Inhibition is the drop in the measured response relative to a control, in per cent. A higher Inhibition goes with a response far below the control. The compound `CCN(CCCN1CCCCC1)c1cc(C)nc(Nc2ccc(Cl)cc2C)n1.O=C(O)C(F)(F)F` registered an Inhibition of 95%. Regarding `Cc1cc(NC(=O)[C@H](CC2CCCCC2)Nc2ccc(C#N)c3ccccc23)ccc1F.O=C(O)C(F)(F)F`, the Inhibition was 100%. As for `c1cncc(CNc2ncc(-c3ccsc3)c(-c3nccs3)n2)c1`, the figure is 81%; as for `CCOc1ccc(C(=O)Nc2cc(Br)c3c(c2)CNCC3)cc1Cl.Cl`, 92%.

The compound `Cl.O=C(Nc1ccc(C(=O)Nc2ccc(C3=NCCN3)cc2)cc1)Nc1ccc(C2=NCCN2)cc1` came in with an Inhibition of 94%.

As to `O=C(O)C(F)(F)F.O=S(=O)(NC1CCN(c2ccnc3cc(Cl)ccc23)C1)c1cccc(F)c1` (centres undefined), the Inhibition was 98%.

In the case of `O=[N+]([O-])c1ccc2nc(Nc3ccc(Cl)c(Cl)c3)c(Nc3ccc(Cl)c(Cl)c3)nc2c1`, the Inhibition was 100%.

For the compound `COc1ccc(C2=C(Nc3ccc4oc5ccccc5c4c3)c3ccccc3C2=O)cc1`, the Inhibition is listed as 93%. As for `Nc1nc2c(cnn2CCCCCCCP(=O)(O)O)c(=O)[nH]1`, the figure is 94%; as for `COc1cc(C)nc2ccc(NC(=O)COCC(=O)Nc3ccc4nc(C)cc(OC)c4c3)cc12`, 100%; as for `CC(=O)Nc1ccc(OCCCN(Cc2ccccc2C(F)(F)F)c2ccc(C(F)(F)F)c(C#N)c2)c(Cl)c1`, 85%. As for `COc1ccc(C)cc1NC(=O)CSc1nc2cccnc2n1C1CCCCC1`, the Inhibition is on record as 89%. Take `COC(=O)c1cc(OC2CCOC2=O)cc2c1OC(C)(C)O2` (centres undefined): the Inhibition is reported as 97%. For `COc1ccc2nccc([C@H](O)CN3CCC(NCc4cc(C)c5c(c4)OCCO5)CC3)c2n1.Cl`, the Inhibition turned out to be 96%.
